Test results as given in article PMC4336329 (PLoS ONE, 2015).
The whole screen tested about 310,000 compounds, of which about 14,000 (4.5%) showed an effect of 50% or more. The effect is printed as a negative number. The entries come from a sample that favours strong results as a whole.

target: human ether-à-go-go-related gene (hERG) potassium channel (human, UniProt Q12809); experiment: primary screen, population patch clamp on CHO cells stably expressing hERG; higher = less effect of the substance
Sequence (Q12809 whole entry, looked up): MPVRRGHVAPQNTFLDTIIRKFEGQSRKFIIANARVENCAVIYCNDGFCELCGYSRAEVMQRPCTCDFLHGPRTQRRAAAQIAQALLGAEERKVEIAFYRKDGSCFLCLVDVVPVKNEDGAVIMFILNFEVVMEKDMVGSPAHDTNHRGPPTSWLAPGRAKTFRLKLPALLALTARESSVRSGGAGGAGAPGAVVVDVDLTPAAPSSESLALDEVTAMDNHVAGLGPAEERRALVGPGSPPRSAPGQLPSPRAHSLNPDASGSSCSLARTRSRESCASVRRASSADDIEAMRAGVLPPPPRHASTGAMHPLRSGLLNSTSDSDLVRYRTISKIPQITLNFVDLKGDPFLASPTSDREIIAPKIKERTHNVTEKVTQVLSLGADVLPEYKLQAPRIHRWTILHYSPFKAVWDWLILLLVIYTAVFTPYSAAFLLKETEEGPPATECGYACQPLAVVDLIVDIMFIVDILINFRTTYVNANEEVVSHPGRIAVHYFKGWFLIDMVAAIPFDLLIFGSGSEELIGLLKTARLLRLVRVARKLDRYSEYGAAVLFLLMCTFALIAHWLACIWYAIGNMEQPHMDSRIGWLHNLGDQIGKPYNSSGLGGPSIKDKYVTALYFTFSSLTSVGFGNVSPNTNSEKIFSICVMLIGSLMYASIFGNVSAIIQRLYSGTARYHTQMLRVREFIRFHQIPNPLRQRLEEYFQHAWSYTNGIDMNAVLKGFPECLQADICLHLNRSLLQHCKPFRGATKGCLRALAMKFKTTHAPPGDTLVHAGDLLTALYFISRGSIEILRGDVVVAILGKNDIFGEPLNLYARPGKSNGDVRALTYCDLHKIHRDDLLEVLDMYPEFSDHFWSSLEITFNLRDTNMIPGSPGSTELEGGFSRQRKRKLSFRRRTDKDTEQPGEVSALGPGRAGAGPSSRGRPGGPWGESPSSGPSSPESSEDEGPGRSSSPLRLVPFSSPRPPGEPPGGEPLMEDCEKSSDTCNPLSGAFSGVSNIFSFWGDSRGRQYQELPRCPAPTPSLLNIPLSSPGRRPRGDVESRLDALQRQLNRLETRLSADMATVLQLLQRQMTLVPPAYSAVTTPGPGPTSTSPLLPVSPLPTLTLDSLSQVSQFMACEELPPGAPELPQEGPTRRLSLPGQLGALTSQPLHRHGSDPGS
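Note: peak tail current of the secondary pulse compared with the same well before compound.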

SMILES | hERG current change (%, negative = inhibition) at 10uM [%]
O=C(CCCN1C(=O)c2ccccc2C1=O)NCCCn1ccnc1 | 13.4
O=C(O)c1cc2n(n1)C(C(F)(F)F)CC(c1ccco1)N2 (stereo not drawn) | 22.2
CCC1CCc2sc(C(=O)N3CCCN(C)CC3)cc2C1 (stereo not drawn) | -12.9
COc1cc(CN2CC3CC(C2)c2cccc(=O)n2C3)cc(OC)c1OC (stereo not drawn) | -6.41
Cn1nc(C(C)(C)C)cc1C(=O)NNC(=O)c1ccccc1Cl | 14.1
C/C=C(\C)C(=O)NCCN1C2=NC[C@H](Cc3ccc(O)cc3)N2C[C@H]1Cc1ccc(O)cc1 | 16.5
O=C(/C=C/c1ccccc1)N1CCN(Cc2nc3ccccc3c(=O)[nH]2)CC1 | -64.7
COc1ccc(CCN2C(=O)C3C4CC(C5C(C(N)=O)=NOC45)C3C2=O)cc1OC (stereo not drawn) | -2.12
C=CCNC(=O)CN1N=C(c2ccc(C)cc2)CCC1=O | -44.3
Cc1cc(=O)oc2c(C(=O)/C=C\c3cccs3)c(O)ccc12 | 11.1
O=S(=O)(c1ccc(NC(=S)N2CCN(c3ccc(O)cc3)CC2)cc1)N1CCOCC1 | 2.83
O=C(CCN1CCOCC1)Nc1ccc(F)cc1 | -10.5
CS(=O)(=O)Nc1cccc(C2=NN(S(=O)(=O)c3ccccc3)C(c3cccs3)C2)c1 (stereo not drawn) | -1.94
COc1cc2ccccc2cc1C(=O)N(CCN(C)C)c1nc2c(F)cc(F)cc2s1.Cl | -10.1
CNCCC(Oc1ccccc1OC)c1ccccc1.Cl (stereo not drawn) | -53.5
OC(CNC1Cc2ccccc2C1)COc1ccc(F)cc1 (stereo not drawn) | -49.1
CCOC(=O)c1c(NC(=O)C2CCCCC2)sc2c1CCN(CC)C2.Cl | -51.7
CCCn1nnc(NC(=O)c2ccc(Cl)cc2Cl)n1 | 2.23
CN(/N=C/c1ccco1)C1=NS(=O)(=O)c2ccccc21 | 4.85
CCN(CC)c1ccc(C=C2C(=O)OC3(CCCCC3)OC2=O)cc1 | 7.76
CC(C)CN(Cc1cc2ccccc2[nH]c1=O)C(=O)c1cccnc1 | -1.54
O=C1C2ON(c3ccccc3)C(c3cccnc3)C2C(=O)N1Cc1ccccc1 (stereo not drawn) | -50.8
COc1ccc(OC)c(-n2nnnc2SCC(=O)NCCc2ccccc2)c1 | -20.3

SMILES | hERG current change (%, negative = inhibition) at 10uM [%]
O=c1c2ccccc2[nH]c(=S)n1CCCN1CCC(Cc2ccccc2)CC1 | -73.6
O=C(Nc1ccc2c(c1)OCO2)c1cccc2c1C(=O)N(Cc1cccnc1)C2 | -47
CC(O)CNc1nc2c(c(=O)n(C)c(=O)n2C)n1C/C=C/c1ccccc1 (stereo not drawn) | -13.7
CC(C)CN1C(=O)c2ccc(C(=O)Nc3ccccn3)cc2C1=O | -14.7
COc1cc(C(=O)NCC(c2cccnc2)N2CCN(C)CC2)cc(OC)c1OC (stereo not drawn) | 12.9
CC(=O)Nc1cc2c(cc1Br)OCCO2 | 21.5
Cc1ccc(Sc2ncnc3onc(C)c23)cc1 | 4.79
COc1ccc(Nc2nc(-c3cccc([N+](=O)[O-])c3)nc3ccccc23)cc1 | -5.91
CCCCN(C)Cc1c(C)[nH]c2c(Cl)cccc2c1=O | -38.7
COc1cc(/C=C2/C(=O)ON=C2C)ccc1OCc1ccccc1F | 2.22
Cc1cc(C)c2nc(N3CCN(C(=O)c4cccs4)CC3)sc2c1 | 0.575
CC(C(=O)Nc1ccccc1-c1ccccc1)N1CCOCC1 (stereo not drawn) | -2
O=[N+]([O-])c1ccc(C(O)CSC(=S)N2CCCCC2)cc1 (stereo not drawn) | -3.13
COc1ccc(C(CNC(=O)c2cccc(NS(=O)(=O)c3ccc(C)c(F)c3)c2)N(C)C)cc1 (stereo not drawn) | -62.6
CN(C(=O)c1ccc(NC(=O)Cc2ccc(NC(=O)C3CCCN(C(=O)C4CC4)C3)cc2)cc1)C1CC1 (stereo not drawn) | -4.41
Cc1ccc(C(=O)OCc2nnc(-c3ccccc3)o2)cc1S(=O)(=O)N1CCOCC1 | -26.7
OCCNc1nc(C2CC2)nc2c1nnn2Cc1ccccc1Cl | -0.392
COc1ccc(C(C#N)c2ccc(Cl)nn2)cc1 (stereo not drawn) | -2.07
Cc1cccc(C(=O)N2CCC(c3nc4ccccc4s3)CC2)c1 | -33.7
COc1cccc(OCC(=O)Nc2c3c(nn2-c2ccccc2)CS(=O)(=O)C3)c1 | -48.5
CCc1ccc(NC(=O)c2cnn(-c3ccccc3)c2C2CCNCC2)cc1.Cl | -60
CC(On1nnc2ccccc21)C(=O)N1CCN(Cc2ccccc2)CC1 (stereo not drawn) | 18.2
C=CCOc1ccc(/C=C/C(=O)OCC(=O)NCCc2ccccc2)cc1 | 8.61

SMILES | hERG current change (%, negative = inhibition) at 10uM [%]
Cc1cccn2c(=O)c3cc(C(=O)NCC4CCCO4)c(=N)n(CCN4CCOCC4)c3nc12 (stereo not drawn) | -69.4
Cc1nnc(SCC(=O)Nc2ccc3c(c2)OCO3)n(N)c1=O | 11.3
O=C(NCCCCO)c1ccc2c3c(cccc13)CC2 | 7.52
COC(=O)c1cc(C)sc1NC(=O)CN1CCN(C(=O)C2CCCO2)CC1 (stereo not drawn) | -34.7
COc1cc(CN2CCCCCC2)c([N+](=O)[O-])cc1OC | 3.94
COc1ccc(S(=O)(=O)N2CCCC(C(=O)N3CCN(C)CC3)C2)cc1Cl (stereo not drawn) | -12.4
N#Cc1ccc(OCC(O)CN2CCN(CC(O)COc3ccc(C#N)cc3)CC2)cc1 (stereo not drawn) | -86.1
O=C(Nc1ccccc1OC(F)F)c1cccc(S(=O)(=O)N2CCCC2)c1 | -23.6
O=C1C(Cc2cccc([N+](=O)[O-])c2)S/C(=N/N=C/c2ccco2)N1c1ccccc1 (stereo not drawn) | 2.64
COC(=O)c1ccccc1C(=O)N1CCCC(CNC(=O)c2ccc(F)cc2)C1 (stereo not drawn) | 11.2
COc1ccc(C(=S)N2CCOCC2)cc1OS(=O)(=O)c1ccc(Br)cc1 | -70
CC1CCCCN1C(=O)CSc1nc2ccccc2[nH]1 (stereo not drawn) | 25.8
O=c1[nH]c2cccnc2n1Cc1ccccc1 | 7.67
COc1ccc(CC(=O)N/N=C/c2cccn2-c2ccc([N+](=O)[O-])cc2)cc1OC | -37.9
CC(C)O.COC(=O)Nc1ccc2c(c1)N(C(=O)CCN1CCN3CCCC3C1)c1ccccc1CC2.Cl.O (stereo not drawn) | 1.43
Cl.O=C(NCCCN1CCOCC1)c1ccc(Cl)c(S(=O)(=O)N2CCCCCC2)c1 | -50.6
CCCOc1ccc(C(C)=O)cc1CC(C(=O)OCC)C(=O)OCC | 1.47
CN1C[C@@H]2C(c3ccc(Cl)nc3)C3(c4ccc(C#N)cc4)CC2(C3)[C@H]1c1ccccc1 (stereo partly drawn) | -54.9
CCOc1ccccc1N(C(=O)c1ccccc1Cl)C1=NC(C)(C)CS1 | -2.51
CN1CCN(S(=O)(=O)c2ccc3c(c2)NC(=O)CS3)CC1 | 13.3
O=C(Nc1ccc(N2CCOCC2)cc1)c1cccc(S(=O)(=O)N2CCC(Cc3ccccc3)CC2)c1 | 2.84
O=c1[nH]nc(C(F)(F)F)c2nnn(Cc3ccccc3Cl)c12 | 14.1
COc1ccc(S(=O)(=O)NCC2CCCN(Cc3ccc(OC)cc3F)C2)cc1 (stereo not drawn) | -42

SMILES | hERG current change (%, negative = inhibition) at 10uM [%]
CCCC[N+]12CCC(CC1)C(C(O)(c1ccccc1)c1ccccc1)C2.[Br-] (stereo not drawn) | 5.84
COCCn1c(SCc2nnc(-c3ccc(OC)c(OC)c3)o2)nnc1-c1ccncc1 | 1.42
COCC(=O)OC/C(O)=C(\C#N)c1nc2ccccc2[nH]1 | 11
Cc1cc(N/N=C/c2ccc(O)cc2)c2cccc(C)c2n1 | -51.6
CCn1c(CNc2ccc(F)cc2)nnc1SCCN1CCCCC1 | -12.1
Cc1ccccc1CN(c1ccc(C(=O)Nc2cccnc2)cc1)S(C)(=O)=O | -9.59
CCCCCCCNC(=O)CN1N=C(c2ccc(C)cc2)CCC1=O | -67.8
CCN(c1ccccc1)S(=O)(=O)c1ccc(C(=O)N(C)CCc2ccc(OC)c(OC)c2)cc1 | -13.8
Cc1cc(C)cc(NC(=O)CSc2ccc(-c3ccco3)nn2)c1 | -28.8
O=C(NCc1ccco1)c1ccc(Cl)c(S(=O)(=O)N2CCc3ccccc32)c1 | -20.6
CN1C(C(=O)NCc2ccc(OC(F)(F)F)cc2)CC2Cn3c(nc4cc(Cl)c(Cl)cc43)C21 (stereo not drawn) | -77.9
COc1ccc(S(=O)(=O)N2CCC(N3CCN(c4ccccc4)CC3)CC2)cc1 | -8.52
CC(C)c1ccc(CN(C)C(=O)c2ccc(S(=O)(=O)NCc3ccco3)cc2)cc1 | -33.7
COc1ccc(-n2cc(CNCc3cnc4ccccn34)c(-c3cccc(F)c3)n2)cc1 | -30.2
COc1ccccc1C1C=C(c2ccc(Cl)cc2)Nc2nc(N3C(=O)CCC3=O)nn21 (stereo not drawn) | -32.8
COC(=O)[C@]1(CC(C)C)N[C@H](c2ccc(-c3ccc(F)cc3)cc2)[C@@H]2C(=O)N(C)C(=O)[C@@H]21.O=C(O)C(F)(F)F | -15.7
CN(CCC1CCOCC1)Cc1cn[nH]c1-c1ccc(-c2ccccc2)cc1 | -62.6
CC(C)Cn1c(N)c(C(=O)COC(=O)/C=C/c2cccs2)c(=O)n(C)c1=O | -49.9
O=c1ccc(-c2nc3cc(Cl)ccc3n2Cc2ccccc2)c[nH]1 | -73.9
CN(C)c1cc(NC(=O)CN2CCCC2)c2ccccc2n1.O=C(O)C(=O)O | -10.3
COc1ccc(CC(C)N2CCN(Cc3ccccc3)CC2)cc1OC (stereo not drawn) | -33.1
